# Results taken from PMC5540273 (PLoS ONE, 2017).
# Test system: MAP4K3
# Conditions: concentration: 1 μM,replicates: in singlicate; n = 1
# 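Also: KINOMEscan kinase panel screen.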
row,Compound,%Inh
1,C[C@@H]1CNc2c(sc3ccc4nc(-c5ccncc5)ccc4c23)C(=O)N1,1%
2,C[C@@H]1CCN(C(=O)N2CCCC2)C[C@@H]1N(C)c1ncnc2[nH]ccc12,8%
3,Cl.c1ccc(Oc2ccc(Nc3ccnc4cc(-c5ccc(CN6CCNCC6)o5)ccc34)cc2)nc1 [GW567142],0%
4,COc1cc2c(Nc3ccc(NC(=O)c4ccccc4)cc3)ncnc2cc1OCCCN1CCOCC1 [GSK301329],6%
5,c1ccc(Oc2ccc(Nc3ccnc4ccc(-c5ccccn5)cc34)cc2)cc1 [GW407034],11%
6,COc1cc2ncn(-c3cc(OCC4CCCCC4)c(C(N)=O)s3)c2cc1OC [GSK204559],0%
7,C[C@@H]1CNc2c(sc3ccc4nc(-c5ccc(O)cc5)ccc4c23)C(=O)N1,31%
8,NC(=O)c1ccc(-c2cc3ncnc(SCC(=O)O)c3s2)cc1,0%
9,CS(=O)(=O)Nc1ccc(-c2ccnc3[nH]ccc23)cc1 [GSK993273],44%
10,N#Cc1cccc(C(=O)NC2CCN(c3ccnc(Nc4ccc(F)cc4)n3)C2)c1 (stereo not shown) [GSK1379708],0%
11,CS(=O)(=O)c1cccc(CNc2nc(Nc3ccc4c(c3)[C@@H]3C[C@@H]4CNC3=O)ncc2C(F)(F)F)c1,68%
12,COc1cc(Nc2nccc(N3CCC(NC(=O)c4cccc(C#N)c4)C3)n2)cc(OC)c1OC (stereo not shown) [GSK1379751],0%
13,CN1CCN(CCCNc2nccc(-c3c(-c4ccc(F)cc4)nn4cc(C(N)=O)ccc34)n2)CC1 [GW622475],0%
14,COc1cccc(OC)c1C(=O)Nc1cccc(-c2nn3ccccc3c2-c2ccnc(Nc3cccc(F)c3)n2)c1 [GSK361065],0%
15,CCOC(=O)N1CCC(n2cnc(-c3ccc(F)cc3)c2-c2ccnc(N)n2)CC1 [SB-219952],0%
16,COC(=O)Nc1nc2cc(Oc3ccc(NC(=O)Nc4cc(C(F)(F)F)ccc4Cl)cc3)ccc2[nH]1.Cl [GW697465],0%
17,CS(=O)c1ccc(-c2coc3ccc(-c4n[nH]c(=O)o4)cc23)cc1 (stereo not shown),1%
18,Cn1ccc2ncnc(Oc3ccc(NC(=O)Nc4cncc(C(F)(F)F)c4)c(Cl)c3)c21,0%
19,Nc1nccc(-c2ccc3c(N)n[nH]c3c2)n1 [GSK1034945],4%
20,NC(=O)Nc1sc(-c2ccc(F)cc2)cc1C(N)=O [GW789449],0%
21,CN1CCN(CCNc2nc3cc(Oc4ccc(NC(=O)Nc5cc(C(F)(F)F)ccc5F)cc4)ccc3[nH]2)CC1.Cl.Cl [GW768504],0%
22,Cl.Nc1n[nH]c2cc(-c3ccccn3)ccc12 [GSK2189892],0%
23,CCn1c(-c2nonc2N)nc2cncc(CNC3CCNCC3)c21.Cl [SB-747651],0%
24,Cn1ccc2ncnc(Oc3ccc(NC(=O)Nc4cccc(C(F)(F)F)c4)c(Cl)c3)c21,0%

# Test system: MAP4K4
# Conditions: concentration: 1 μM,replicates: in singlicate; n = 1
row,Compound,%Inh
1,Cn1ccc2ncnc(Oc3ccc(NC(=O)Nc4cc(C(C)(C)C)on4)c(Cl)c3)c21,94%
2,CC(=O)Nc1ccc(-c2cc3ncnc(SCC(=O)O)c3s2)cc1,0%
3,CN(c1ccccc1CNc1nc(Nc2ccc3c(c2)CC(=O)N3)ncc1C(F)(F)F)S(C)(=O)=O,0%
4,FC(F)(F)c1cc(Br)cc(Nc2nccc(-c3cnn4ncccc34)n2)c1 [GW810578],0%
5,O=C1NCCc2[nH]c(-c3ccncc3)cc21,25%
6,O=C(Nc1cccc(C(F)(F)F)c1)c1cccc(Oc2ccc3nccn3n2)c1,14%
7,Cc1ccc(CC(=O)N2CCc3cc(-c4cn(C)c5ncnc(N)c45)ccc32)cc1 [GSK2634758],0%
8,COC(=O)c1cccc(NC(=O)NC2CCN(c3ccnc(NCc4ccc(F)cc4)n3)CC2)c1 [GSK1379860],0%
9,Cn1ccc2ncnc(Oc3ccc(NC(=O)Nc4ccnc(C(F)(F)F)c4)c(Cl)c3)c21,0%
10,O=C(NOCC1CC1)c1cc(Br)c(F)c(F)c1Nc1ccc(I)cc1Cl,0%
11,COc1ccc(Nc2nccc(N3CCC(NC(=O)c4cccc(C#N)c4)C3)n2)cc1 (stereo not shown) [GSK1379730],16%
12,COc1cccc(C2=C(Nc3cccc(Cl)c3)C(=O)NC2=O)c1 [SB-341556],19%
13,Cc1n[nH]c2cc(Nc3ccnc(Nc4cccc(CN5CCOCC5)c4)n3)ccc12 [GW682569],10%
14,C[C@@H]1CNc2c(sc3ccc4nc(-c5ccncc5)ccc4c23)C(=O)N1,0%
15,C[C@@H]1CCN(C(=O)N2CCCC2)C[C@@H]1N(C)c1ncnc2[nH]ccc12,0%
16,Cl.c1ccc(Oc2ccc(Nc3ccnc4cc(-c5ccc(CN6CCNCC6)o5)ccc34)cc2)nc1 [GW567142],0%
17,COc1cc2c(Nc3ccc(NC(=O)c4ccccc4)cc3)ncnc2cc1OCCCN1CCOCC1 [GSK301329],11%
18,c1ccc(Oc2ccc(Nc3ccnc4ccc(-c5ccccn5)cc34)cc2)cc1 [GW407034],21%
19,COc1cc2ncn(-c3cc(OCC4CCCCC4)c(C(N)=O)s3)c2cc1OC [GSK204559],35%

row,Compound,%Inh
1,C[C@@H]1CNc2c(sc3ccc4nc(-c5ccc(O)cc5)ccc4c23)C(=O)N1,26%
2,NC(=O)c1ccc(-c2cc3ncnc(SCC(=O)O)c3s2)cc1,5%
3,CS(=O)(=O)Nc1ccc(-c2ccnc3[nH]ccc23)cc1 [GSK993273],2%
4,N#Cc1cccc(C(=O)NC2CCN(c3ccnc(Nc4ccc(F)cc4)n3)C2)c1 (stereo not shown) [GSK1379708],7%
5,CS(=O)(=O)c1cccc(CNc2nc(Nc3ccc4c(c3)[C@@H]3C[C@@H]4CNC3=O)ncc2C(F)(F)F)c1,40%
6,COc1cc(Nc2nccc(N3CCC(NC(=O)c4cccc(C#N)c4)C3)n2)cc(OC)c1OC (stereo not shown) [GSK1379751],0%
7,CN1CCN(CCCNc2nccc(-c3c(-c4ccc(F)cc4)nn4cc(C(N)=O)ccc34)n2)CC1 [GW622475],65%
8,COc1cccc(OC)c1C(=O)Nc1cccc(-c2nn3ccccc3c2-c2ccnc(Nc3cccc(F)c3)n2)c1 [GSK361065],21%
9,CCOC(=O)N1CCC(n2cnc(-c3ccc(F)cc3)c2-c2ccnc(N)n2)CC1 [SB-219952],9%
10,COC(=O)Nc1nc2cc(Oc3ccc(NC(=O)Nc4cc(C(F)(F)F)ccc4Cl)cc3)ccc2[nH]1.Cl [GW697465],12%
11,CS(=O)c1ccc(-c2coc3ccc(-c4n[nH]c(=O)o4)cc23)cc1 (stereo not shown),0%
12,Cn1ccc2ncnc(Oc3ccc(NC(=O)Nc4cncc(C(F)(F)F)c4)c(Cl)c3)c21,0%
13,Nc1nccc(-c2ccc3c(N)n[nH]c3c2)n1 [GSK1034945],6%
14,NC(=O)Nc1sc(-c2ccc(F)cc2)cc1C(N)=O [GW789449],26%
15,CN1CCN(CCNc2nc3cc(Oc4ccc(NC(=O)Nc5cc(C(F)(F)F)ccc5F)cc4)ccc3[nH]2)CC1.Cl.Cl [GW768504],1%
16,Cl.Nc1n[nH]c2cc(-c3ccccn3)ccc12 [GSK2189892],6%
17,CCn1c(-c2nonc2N)nc2cncc(CNC3CCNCC3)c21.Cl [SB-747651],0%
18,Cn1ccc2ncnc(Oc3ccc(NC(=O)Nc4cccc(C(F)(F)F)c4)c(Cl)c3)c21,12%
